Screening data: PubChem BioAssay, several laboratories
An excerpt weighted towards active compounds, which were near 0.51% of everything screened.
E coli growth-1: reduces bacterial viability in AddAB counter-screen. actives 0.27% (n = 330,000). AID 449728. inhibition, % at 11.9 µM. E. coli V3065 growth, OD600 absorbance, 18 h;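 active = inhibition above the campaign's mean inhibition across all tested compounds plus 3 SD, cut at about 9.9% in these data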;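 note: uninfected addAB+ strain grown without phage in ampicillin broth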
E coli growth-2: E. coli growth inhibition; OD600 absorbance (test concentration not listed); Escherichia coli growth, OD600, 23 h; active compounds read low; actives 0.21% (n = 330,000); AID 1053175;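 active = OD600 absorbance below the run mean of sample wells minus 3.6 SD, in any replicate, cut at about 0.56 in these data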
phage Ecoli inh: E. coli growth loss with phage present | growth absorbance | inhibition, % at 11.9 µM | actives 0.26% (n = 360,000); in the data active = inhibition above about 11%
Tat transport: E. coli Tat transport inhibition; actives 0.036% (n = 340,000); E. coli MC4100 TorA-mCherry Tat export, fluorescence; inhibition, % at 10 µM;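 active = mean replicate inhibition at least 50% and at least half of replicates individually reaching 50%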;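 note: exported cargo escapes ClpAP degradation while cytoplasmic cargo is degraded and loses fluorescence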
AddAB inh: less growth of phage-infected E. coli with AddAB; actives 0.29% (n = 330,000); AID 435030; E. coli expressing H. pylori AddAB, absorbance growth; inhibition, % at 11.9 µM; in the data active = inhibition above about 12%
RecBCD conf: confirmation: growth loss of phage-infected RecBCD+ E. coli (RecBCD inhibitor screen). E. coli V66 + T4 2- phage, growth OD. inhibition, % at 11.9 µM. actives 45% (n = 890). shares compounds with phage Ecoli inh;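 active = mean inhibition over triplicates exceeding the hit threshold derived in the original primary screen, cut at about 11% in these data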
Ecoli viability: bacterial viability inhibition counter-screen for RecBCD; actives 29% (n = 890); shares compounds with phage Ecoli inh; inhibition, % at 11.9 µM; E. coli viability, absorbance (OD) growth; in the data active = inhibition above about 20%;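 note: E. coli strain V66 grown with compound alone and no phage infection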
AddAB phage OD: growth loss of phage-infected AddAB E. coli, RecBCD counter-screen | shares compounds with phage Ecoli inh | E. coli expressing H. pylori AddAB + T4 phage, OD growth; gene 2 mutant T4, recBCD-deleted host | inhibition, % at 11.9 µM | actives 45% (n = 890);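 active = mean inhibition above the solvent-only control wells' mean plus 3 SD, cut at about 22% in these data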;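 note: higher means less bacterial growth from phage killing when AddAB is blocked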
A number is an active result; - = inactive; . = no result shown; ! = not active in a repeat.

SMILES	E coli growth-1	E coli growth-2	phage Ecoli inh	Tat transport	AddAB inh	RecBCD conf	Ecoli viability	AddAB phage OD
FC(F)(F)c1cccc(NC(=S)NNC(=S)Nc2cccc(C(F)(F)F)c2)c1	-	.	.	.	-	.	.	.
CCN1/C(=C/c2ccc3cc(C)ccc3[n+]2CC)Sc2cc(C)c(C)cc21	.	0.25	12	-	.	-	-	27
Oc1c(Br)cc(Br)c2cccnc12	.	.	44	-	.	60	68	53
Nc1cccc([N+](=O)[O-])c1	-	-	-	-	-	.	.	.
Cc1ccnc2c1ccc1cccnc12	.	0.371	13.7	-	.	12.6	-	-
NC(=S)NN=Cc1cn(CCC(=O)O)nc1-c1cccc(Br)c1	.	-	.	.	.	.	.	.
COC(=O)c1ccc(NC(=O)Nc2ccc(F)c(Cl)c2)cc1	10	-	12	-	-	-	-	-
CCOC1OC(C(=O)N2CCN(Cc3ccccc3)CC2)=CC(c2cn(C(C)=O)c3ccccc23)C1CCCO (stereo not given)	.	-	.	.	.	.	.	.
O=S(=O)(Nc1cc(Sc2ncn[nH]2)c(O)c2ccccc12)c1ccccc1	.	-	11	-	.	-	-	-
COc1cc(-c2nnc(COC(=O)c3ccc([N+](=O)[O-])o3)o2)cc(OC)c1OC	.	.	12	.	.	-	-	-
CC(=O)NC(c1ccco1)c1cc(F)c2cccnc2c1O (stereo not given)	-	-	-	-	-	.	.	.
COc1cc(C=NN2CCN(c3ccc(Cl)cc3)CC2)cc(OC)c1OC(C)=O	.	-	.	.	.	.	.	.
CCN(CC)S(=O)(=O)c1cccc(C(=O)N/N=C/c2ccc(O)c(O)c2O)c1	-	.	14	-	14	-	-	-
COc1ccc(C2C(=C(O)c3ccccc3)C(=O)C(=O)N2c2ncccn2)cc1OC (stereo not given)	.	-	.	.	.	.	.	.
CC(=NN=C1NC(=O)CC(C(=O)O)S1)c1ccccc1 (stereo not given)	.	-	.	.	.	.	.	.
CC(=NN1CC(=O)NC1=O)c1ccc([N+](=O)[O-])o1	.	0.13	50	-	.	24	44	103
Cc1ccc(-c2[nH]ncc2C=Nn2c(COc3ccccc3)nc3ccccc3c2=O)cc1	.	-	.	.	.	.	.	.
Cc1[nH]c2ccccc2c1C=NNC(=O)c1cccs1	.	-	.	.	.	.	.	.
CCCCCC1CN(C2CCCCC2)C(=O)C1CC(=O)NCc1ccc(OC)cc1 (stereo not given)	.	-	.	.	.	.	.	.
CC(=NNC(=S)NCCc1ccccc1)c1cccc(Br)c1	.	-	.	.	.	.	.	.
CCCNC(=O)c1nc(C)c(C)nc1C(=O)Nc1cccc(Cl)c1	-	-	67	-	-	-	-	-
COC(=O)C(Cc1ccccc1)NC(=O)Cn1ccc(NC(=O)OCc2ccccc2)nc1=O (stereo not given)	.	-	.	.	.	.	.	.
Cc1cc(OC(F)F)ccc1NC(=O)Nc1ccc([N+](=O)[O-])cc1	-	-	13	-	-	-	-	-
CCN1CCN(c2ccc(NC(=O)c3ccc([N+](=O)[O-])o3)cc2Cl)CC1	.	-	21	-	.	16	-	102
Nc1nc(Sc2ccc([N+](=O)[O-])c3nonc23)c2[nH]cnc2n1	.	.	39	-	.	44	51	68
SMILES	E coli growth-1	E coli growth-2	phage Ecoli inh	Tat transport	AddAB inh	RecBCD conf	Ecoli viability	AddAB phage OD
O=C(c1ccc(NC2=NC3CS(=O)(=O)CC3S2)cc1)N1CCN(Cc2ccccc2)CC1 (stereo not given)	-	-	13	-	-	-	-	-
O=C(NCCSc1c[nH]c2ccccc12)c1c(F)cccc1F	-	-	-	-	-	.	.	.
COc1ccc(N2C(=O)C3CCCN3C2c2cccc(Br)c2)cc1 (stereo not given)	-	-	-	-	-	.	.	.
O=C(Nc1ccc(OC(F)F)cc1)Nc1cccc(C(F)(F)F)c1	13	0.53	12	-	-	11	-	-
CC(OC(=O)n1ccnc1)C1O[C@@]2(C)CCCC1O2 (stereo not given in full)	.	-	.	.	.	.	.	.
COCCNC(=O)C(C)C1C[C@]1(C)C(NC(=O)OCc1ccccc1)c1ccccc1 (stereo not given in full)	.	-	.	.	.	.	.	.
CCOC(=O)C1C2COc3ccccc3C2N2C(=O)N(c3cccc(C)c3)C(=O)[C@]12C (stereo not given in full)	.	-	.	.	.	.	.	.
